Assay results published in PubChem BioAssay.
The source made the active and inactive calls.

Columns and labels:
[1] = tested on: Human papillomavirus type 1a protein E7 (residues 44-93); assay: HPV1a E7 fragment binders on microarrays, primary screen, biochemical, small-molecule microarray, residues 44-93, 635 nm fluorescence (AID 1108); details: small-molecule microarray binding, fluorescence 635 nm; higher = more signal;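 note: E7 fragment applied at 1 µg/mL in TBST for 1 h at 4 C; score combines spot fluorescence with its signal to noise ratio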
[2] = modulators of HCV replicon luciferase signal, primary screen, HCV replication inhibitor project, Huh7 cells, luciferase reporter (AID 1109); details: 48 h, higher = more signal;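 note: huh7 hepatoma cells harbouring a luciferase neomycin HCV replicon reporter; luciferase luminescence as measure of HCV replicon replication; test concentration not given here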
[3] = biological target: Left-right determination factor 2 (Homo sapiens) (UniProt O00292); assay: LEFTY2 binders on small-molecule microarrays, primary screen, biochemical, small-molecule microarray, 635 nm fluorescence scan (AID 1110); details: LEFTY2 binding, higher = more signal
[4] = biological target: Calmodulin-1 (Homo sapiens) (UniProt P0DP23); assay: CALM1 binders on microarrays, EGTA buffer, profiling panel, biochemical, small-molecule microarray, Cy5-labelled CALM1 (AID 1111); details: Cy5-CALM1 binding fluorescence, higher = more signal;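 note: labelled calmodulin applied in Tris saline Tween buffer holding calcium plus EGTA and DTT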
[5] = biological target: Calmodulin-1 (Homo sapiens) (UniProt P0DP23); assay: calcium-bound CALM1 binders on microarrays, profiling panel, artefact control for SMM control-protein annotation, biochemical, small-molecule microarray, Cy5-labelled CALM1, plus calcium (AID 1112); details: Cy5-CALM1 binding fluorescence, higher = more signal;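 note: score merges spot fluorescence with signal to noise from triplicate slides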
[6] = small-molecule microarray binders of probe aWnt5a, primary screen, biochemical, biotinylated probe, 635/667 nm fluorescence (AID 1113); details: higher = more signal;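 note: score merges 667 nm fluorescence intensity with signal-to-noise per printed feature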
[7] = small-molecule microarray binders of probe aShh, primary screen, biochemical, biotinylated probe, 635/667 nm fluorescence (AID 1114); details: higher = more signal;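 note: probe is biotin-labelled aShh protein from a stem cell growth factor screen; measures binding of labelled protein to compounds printed on the slide; score merges feature fluorescence at 667 nm with signal-to-noise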
[8] = small-molecule microarray binders of probe aNog, primary screen, biochemical, biotinylated probe, 635/667 nm fluorescence (AID 1115); details: higher = more signal;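 note: probe is biotinylated aNog protein used at 0.15 µg/mL for 1 h at 4 C; z-score combines 667 nm fluorescence of each spot with its signal to noise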
[9] = biological target: Torsin-1A-interacting protein 1 (Homo sapiens) (UniProt Q5JTV8); assay: LAP1 binders from COS7 cell lysate, primary screen, small-molecule microarray, 635/667 nm fluorescence (AID 1116); details: COS7-hLAP1 lysate binding, 635 nm fluorescence, higher = more signal
[10] = biological target: Alpha-bungarotoxin (Bungarus multicinctus) (UniProt P60615); assay: alpha-bungarotoxin binders on microarray, profiling panel, artefact control for SMM control protein annotation, biochemical, small-molecule microarray, Alexa647 label, 635/667 nm fluorescence (AID 1117); details: alpha-BTX-A647 binding fluorescence, higher = more signal
Albumin (Bos taurus) = Albumin (Bos taurus) (UniProt P02769); assay: bovine serum albumin binders on microarray, profiling panel, artefact control for SMM control protein annotation, biochemical, small-molecule microarray, Alexa647 label, 635/667 nm fluorescence (AID 1118); details: BSA-A647 binding, fluorescence 635 nm, higher = more signal;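 note: score merges 667 nm emission intensity and signal-to-noise per printed compound spot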
[11] = small-molecule microarray binders of probe aXIP, primary screen, biochemical, NeuroSMM set, 635/667 nm fluorescence (AID 1119); details: higher = more signal, called active from +8 up or from −8 down;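 note: probe is the protein aXip251-270 applied at 1 µg/mL to compound-printed slides; binding of probe to printed compounds measured as 667 nm fluorescence plus signal to noise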
[12] = small-molecule binders of probe aNOTCH3, primary screen, biochemical, small-molecule microarray, 635/667 nm fluorescence (AID 1120); details: higher = more signal;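 note: probe is a biotin-tagged antibody raised against NOTCH3 rather than NOTCH3 protein; score merges spot fluorescence near 667 nm with spot signal to noise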
[13] = small-molecule binders of probe aNOTCH2, primary screen, biochemical, small-molecule microarray, 635/667 nm fluorescence (AID 1121); details: higher = more signal;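 note: score merges feature fluorescence read at 667 nm with its signal to noise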
[14] = biological target: Carbonic anhydrase 2 (Homo sapiens) (UniProt P00918); assay: CAII small-molecule binders, profiling panel, biochemical, small-molecule microarray, Alexa647-labelled CAII (AID 1122); details: CAII-A647 binding fluorescence, higher = more signal
[15] = COS7 lysate on small-molecule microarray, probe aHis, 635 nm (AID 1123); details: COS7 cell lysate, fluorescence, higher = more signal;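 note: z-score combines 667nm fluorescence intensity with signal-to-noise per printed compound spot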
[16] = compound binding in COS7 lysate, probe aLAP1, primary screen, cell lysate, small-molecule microarray (AID 1124); details: probe aLAP1, fluorescence, higher = more signal;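 note: lysate comes from COS7 cells expressing LAP1 and is applied at 0.3 µg/mL; score merges spot fluorescence near 667 nm with signal-to-noise over triplicate slides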
Sam68 (KHDRBS1) = assay: Sam68 small-molecule binders, primary screen, biochemical, small-molecule microarray, 635 nm fluorescence (AID 1125); details: small-molecule microarray binding, higher = more signal;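 note: score merges 667 nm channel intensity with signal to noise over triplicate slides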
[17] = tested on: Chordin-like protein 2 (CHRDL2); assay: CHRDL2 small-molecule binders, primary screen, biochemical, small-molecule microarray, 635 nm fluorescence (AID 1126); details: small-molecule microarray binding, fluorescence 635 nm; higher = more signal;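 note: printed compound slides probed with Chrdl2 protein at 4 µg/mL for 1 h at 4 C; score merges 667 nm emission intensity with signal to noise over three replicate slides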
[18] = biological target: Concanavalin-A (Canavalia ensiformis) (UniProt P02866); assay: ConA small-molecule binders, primary screen, artefact control for SMM control protein annotation, biochemical, small-molecule microarray, Alexa647 label, 635 nm (AID 1127); details: ConA-A647 binding fluorescence, higher = more signal;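 note: z combines 667 nm emission intensity with signal-to-noise across three replicate slides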
Chain of Concanavalin-A (Canavalia ensiformis) (P02866 whole entry, looked up): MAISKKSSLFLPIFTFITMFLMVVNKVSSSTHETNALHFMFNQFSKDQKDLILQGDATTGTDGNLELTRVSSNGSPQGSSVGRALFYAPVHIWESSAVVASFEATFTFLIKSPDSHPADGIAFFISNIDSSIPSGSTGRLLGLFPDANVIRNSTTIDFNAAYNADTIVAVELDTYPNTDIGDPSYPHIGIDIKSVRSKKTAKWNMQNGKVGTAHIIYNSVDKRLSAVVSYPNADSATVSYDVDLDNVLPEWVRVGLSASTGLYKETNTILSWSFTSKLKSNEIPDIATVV

Chain of Alpha-bungarotoxin (Bungarus multicinctus) (P60615 whole entry, looked up): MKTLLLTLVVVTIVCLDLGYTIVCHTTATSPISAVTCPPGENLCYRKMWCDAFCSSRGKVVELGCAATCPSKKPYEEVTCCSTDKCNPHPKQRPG
Chain of Albumin (Bos taurus) (P02769 whole entry, looked up): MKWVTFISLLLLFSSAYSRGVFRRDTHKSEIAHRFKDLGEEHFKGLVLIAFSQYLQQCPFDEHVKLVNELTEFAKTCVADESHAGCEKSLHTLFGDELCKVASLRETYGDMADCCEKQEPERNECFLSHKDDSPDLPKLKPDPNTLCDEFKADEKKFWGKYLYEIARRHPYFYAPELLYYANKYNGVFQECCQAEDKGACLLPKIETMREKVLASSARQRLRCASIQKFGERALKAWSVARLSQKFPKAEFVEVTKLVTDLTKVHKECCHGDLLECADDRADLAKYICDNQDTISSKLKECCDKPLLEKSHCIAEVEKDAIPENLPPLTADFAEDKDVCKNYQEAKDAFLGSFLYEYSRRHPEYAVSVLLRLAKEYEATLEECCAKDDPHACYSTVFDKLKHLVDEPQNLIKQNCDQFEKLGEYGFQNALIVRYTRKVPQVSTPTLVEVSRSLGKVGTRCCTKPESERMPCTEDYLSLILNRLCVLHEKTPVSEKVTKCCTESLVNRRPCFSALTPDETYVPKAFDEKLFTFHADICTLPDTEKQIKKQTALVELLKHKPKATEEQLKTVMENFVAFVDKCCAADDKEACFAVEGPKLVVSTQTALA
Chain of Left-right determination factor 2 (Homo sapiens) (O00292 whole entry, looked up): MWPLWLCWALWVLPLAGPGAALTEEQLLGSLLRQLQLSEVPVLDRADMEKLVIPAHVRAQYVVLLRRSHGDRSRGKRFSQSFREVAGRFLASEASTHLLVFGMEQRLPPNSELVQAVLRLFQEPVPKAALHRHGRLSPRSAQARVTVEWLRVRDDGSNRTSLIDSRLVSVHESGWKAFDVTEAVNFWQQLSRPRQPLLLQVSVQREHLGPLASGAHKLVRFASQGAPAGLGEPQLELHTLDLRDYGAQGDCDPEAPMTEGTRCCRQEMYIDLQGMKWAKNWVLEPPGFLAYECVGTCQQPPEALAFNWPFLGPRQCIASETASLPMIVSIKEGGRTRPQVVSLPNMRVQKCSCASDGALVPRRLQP
Chain of Torsin-1A-interacting protein 1 (Homo sapiens) (Q5JTV8 whole entry, looked up): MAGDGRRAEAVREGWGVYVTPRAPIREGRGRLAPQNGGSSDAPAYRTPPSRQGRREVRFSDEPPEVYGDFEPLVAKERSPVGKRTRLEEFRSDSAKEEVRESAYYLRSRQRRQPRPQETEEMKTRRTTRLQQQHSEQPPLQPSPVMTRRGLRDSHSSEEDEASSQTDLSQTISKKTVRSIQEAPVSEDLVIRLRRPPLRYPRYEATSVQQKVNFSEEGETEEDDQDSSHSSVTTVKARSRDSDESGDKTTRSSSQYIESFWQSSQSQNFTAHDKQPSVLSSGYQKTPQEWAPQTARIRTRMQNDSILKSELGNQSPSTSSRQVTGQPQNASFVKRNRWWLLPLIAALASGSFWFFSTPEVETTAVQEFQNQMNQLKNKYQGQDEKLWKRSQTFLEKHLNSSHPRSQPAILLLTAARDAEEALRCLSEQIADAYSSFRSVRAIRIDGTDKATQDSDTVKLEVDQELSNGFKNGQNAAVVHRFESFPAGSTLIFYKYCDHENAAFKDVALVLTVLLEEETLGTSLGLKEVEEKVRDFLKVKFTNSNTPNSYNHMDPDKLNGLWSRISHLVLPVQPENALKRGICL

CC(C)=CCCC(C)=CCON=C1C[C@@H](O)[C@@H](O)[C@@H]2[C@@H]3C(=O)N(Cc4ccccc4)C(=O)[C@@H]3CC[C@H]12
composite z-score [1]: 0.759
z-score [2]: -2.74
composite z-score [3]: 0.985
composite z-score [4]: 0.0703
composite z-score [5]: -0.985
composite z-score [6]: -0.164
composite z-score [7]: -0.2
composite z-score [8]: -0.0223
composite z-score [9]: 0.577
composite z-score [10]: 0.121
composite z-score (Albumin (Bos taurus)): 0.188
composite Z-score [11]: 0.4 (inactive)
composite z-score [12]: 0.0493
composite z-score [13]: -0.175
composite z-score [14]: 0.754
composite z-score [15]: 1.26
composite z-score [16]: 0.146
composite z-score (Sam68 (KHDRBS1)): 1.29
composite z-score [17]: 0.955
composite z-score [18]: 0.541

COC(=O)CC=C[C@@H](C)[C@@H](C=NOC[C@H]1O[C@H](c2ccccc2)C=C[C@@H]1Oc1ccc(OC)cc1)OC
composite z-score [1]: -0.585
z-score [2]: -1.7
composite z-score [3]: -0.255
composite z-score [4]: -1.15
composite z-score [5]: -1.27
composite z-score [6]: -0.106
composite z-score [7]: -0.243
composite z-score [8]: -0.44
composite z-score [9]: -0.37
composite z-score [10]: -0.262
composite z-score (Albumin (Bos taurus)): 0.479
composite Z-score [11]: -0.0708 (inactive)
composite z-score [12]: -0.23
composite z-score [13]: -0.131
composite z-score [14]: -0.223
composite z-score [15]: -0.3
composite z-score [16]: -0.0842
composite z-score (Sam68 (KHDRBS1)): -0.379
composite z-score [17]: 0.303
composite z-score [18]: -0.766

CCOC(=O)[C@H](Cc1ccccc1)NC(=O)CCC1CC(OC(=O)NCc2cccc3ccccc23)CC2(CCCC(COC(=O)NCc3cccc(C(F)(F)F)c3)O2)O1 (stereo not given in full)
composite z-score [1]: 0.72
z-score [2]: -0.771
composite z-score [3]: -0.131
composite z-score [4]: 0.716
composite z-score [5]: 0.143
composite z-score [6]: -0.0816
composite z-score [7]: -0.345
composite z-score [8]: -0.213
composite z-score [9]: 0.465
composite z-score [10]: 0.362
composite z-score (Albumin (Bos taurus)): 0.331
composite Z-score [11]: 0.0898 (inactive)
composite z-score [12]: -0.124
composite z-score [13]: -0.14
composite z-score [14]: 0.138
composite z-score [15]: 0.345
composite z-score [16]: 0.131
composite z-score (Sam68 (KHDRBS1)): 0.462
composite z-score [17]: -0.0424
composite z-score [18]: 0.187

CC(CCN1CCc2nc(-c3ccccc3)c(-c3ccccc3)cc2C1)=NOC[C@@H](O)[C@H]1O[C@@H]2OC(C)(C)O[C@@H]2[C@H]1O
composite z-score [1]: 1.12
z-score [2]: -2.73
composite z-score [3]: 0.642
composite z-score [4]: 0.12
composite z-score [5]: -0.233
composite z-score [6]: -0.139
composite z-score [7]: -0.0709
composite z-score [8]: -0.353
composite z-score [9]: 0.825
composite z-score [10]: 0.673
composite z-score (Albumin (Bos taurus)): 0.535
composite Z-score [11]: 0.42 (inactive)
composite z-score [12]: -0.051
composite z-score [13]: -0.0291
composite z-score [14]: 0.0181
composite z-score [15]: 1
composite z-score [16]: 0.608
composite z-score (Sam68 (KHDRBS1)): 1.13
composite z-score [17]: 0.507
composite z-score [18]: 0.696

Cc1cc2c(c(=O)o1)[C@@H](O)[C@H]1O[C@H]1C2=O
composite z-score [1]: -0.0158
z-score [2]: 0.73
composite z-score [3]: 0.384
composite z-score [4]: -0.374
composite z-score [5]: -0.876
composite z-score [6]: -0.154
composite z-score [7]: -0.243
composite z-score [8]: -0.265
composite z-score [9]: 0.27
composite z-score [10]: 0.56
composite z-score (Albumin (Bos taurus)): -0.293
composite Z-score [11]: -0.0055 (inactive)
composite z-score [12]: -0.0744
composite z-score [13]: -0.132
composite z-score [14]: -0.131
composite z-score [15]: -0.243
composite z-score [16]: -0.108
composite z-score (Sam68 (KHDRBS1)): 0.568
composite z-score [17]: 0.705
composite z-score [18]: 0.358
